Source: PubChem BioAssay (National Center for Advancing Translational Sciences (NCATS))
BAZ2B block – qHTS Assay for Inhibitors of BAZ2B | Bromodomain adjacent to zinc finger domain protein 2B (Homo sapiens), Q9UIF8 | AlphaScreen BAZ2B-H3K14Ac peptide displacement | Potency, µM (titrated, usually from 114 µM), usual class: inhibitors | hit rate 4.4% among 360,000 | AID 504333, 2011; note: nearly all actives have a fitted effect of over 60% in size
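Multi-concentration screen (max 110 uM) measuring displacement of acetylated histone H3 peptide from BAZ2B by AlphaScreen, using 50 nM protein, 50 nM peptide and 10 ug/mL streptavidin donor plus Ni-chelate acceptor beads.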
HP1b binding inh – HTS for Inhibitors of HP1-beta Chromodomain Interactions with Methylated Histone Tails | hit rate 0.56% among 390,000 | Potency, µM (titrated, usually from 114 µM), usual class: inhibitors | AlphaScreen HP1-beta / biotin-H3K9me3 peptide binding; note: nearly all actives have a fitted effect of over 70% in size
Target sequence (P83916 whole entry, looked up): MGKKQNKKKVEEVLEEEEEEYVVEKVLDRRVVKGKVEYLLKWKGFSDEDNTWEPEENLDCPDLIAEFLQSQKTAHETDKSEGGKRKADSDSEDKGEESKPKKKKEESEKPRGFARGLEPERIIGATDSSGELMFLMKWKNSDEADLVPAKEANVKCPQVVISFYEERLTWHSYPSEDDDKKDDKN
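HP1-beta protein (50 nM final) preincubated 30 min at room temperature with biotinylated H3(1-18)K9me3 peptide (50 nM) in PBS pH 7.4, 0.01% Tween-20, then compound added for 30 min. AlphaScreen streptavidin donor/nickel chelate acceptor beads (10 ug/mL final), 30 min dark, luminescence read.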
G9a inh – qHTS Assay for Inhibitors of Histone Lysine Methyltransferase G9a. hit rate 8.8% among 350,000. G9a H3K9 monomethylation, AlphaScreen, 2 h. Potency, µM (doses to about 102 µM), usual class: inhibitors. Histone-lysine N-methyltransferase EHMT2 (Homo sapiens), Q96KQ7; note: nearly all actives have a fitted effect of over 75% in size
Target sequence (Q96KQ7 913-1193 limits assumed): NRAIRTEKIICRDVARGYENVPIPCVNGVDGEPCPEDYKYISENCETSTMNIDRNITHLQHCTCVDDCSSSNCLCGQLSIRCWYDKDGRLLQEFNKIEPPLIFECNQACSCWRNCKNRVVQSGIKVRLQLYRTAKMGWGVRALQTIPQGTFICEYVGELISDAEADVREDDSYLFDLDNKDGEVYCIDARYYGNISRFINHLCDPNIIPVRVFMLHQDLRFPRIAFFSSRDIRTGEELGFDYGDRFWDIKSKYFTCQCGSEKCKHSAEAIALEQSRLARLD
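AlphaScreen detection with an anti-monomethyl H3K9 antibody quantified product after a 2 h room-temperature reaction containing 500 nM biotinylated H3K9 peptide, 20 µM SAM and 20 nM enzyme, which had been preincubated 15 min with compound.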
Sfp inh – qHTS Assay for Inhibitors of Bacillus subtilis Sfp phosphopantetheinyl transferase (PPTase); 4'-phosphopantetheinyl transferase ffp (Bacillus subtilis), Q9F4F7; Biochemical Sfp PPTase activity, qHTS; Potency, µM, most hits filed as inhibitors; hit rate 3.5% among 310,000;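 note: the enzyme is Sfp with the accession as filed and its product quenches rhodamine fluorescence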
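Step 1, compound plus 15 nM Sfp-PPTase, 15 min, room temperature. Step 2, add rhodamine-CoA (5 uM) and BHQ-2-YbbR (12.5 uM). Step 3, read 525/598 nm fluorescence at 0 and 30 min.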
JMJD2A Tudor – qHTS Assay for Inhibitors of JMJD2A-Tudor Domain | AlphaScreen JMJD2A-Tudor / H3K4me3 peptide binding | Potency, µM (doses to about 114 µM), usual class: inhibitors | hit rate 4.4% among 390,000; note: nearly all actives have a fitted effect of over 50% in size
Large screens that a line does not name were inactive. Hits are enriched below; roughly 12% of the tested compounds scored in any of these assays. Calls come from the whole dose curve; as a rule, active = well fitted curve in the direction sought with a large enough effect; inconclusive = small, poorly fitted or top-dose-only effect, or another doubt; inactive = no such curve, though single readings can be large; an effect the other way counts as inactive or inconclusive.

Nn1cnnc1N/N=C/c1ccc(Cl)cc1Cl	BAZ2B block inconclusive, Sfp inh 56µM
NS(=O)(=O)c1ccc(Nc2nc(-c3cccc([N+](=O)[O-])c3)cs2)cc1	G9a inh 40µM, Sfp inh 32µM
CC(=O)NC(=S)Nc1cccc([N+](=O)[O-])c1	none
O=P(c1ccccc1)(c1ccccc1)C(O)c1ccccn1 (centres undefined)	BAZ2B block 20µM, Sfp inh 79.4µM, JMJD2A Tudor inconclusive (no result: G9a inh)
COc1ccc(NC(=O)CSC2=Nc3ccccc3C3=NC(CC(=O)NCc4ccco4)C(=O)N23)cc1 (centres undefined)	none (no result: Sfp inh)
O=C(CSc1nc2c([nH]c3ccccc32)c(=O)n1-c1ccccc1)N1CCCCC1	none (no result: Sfp inh)
COc1cccc(OCCCn2ccnc2)c1	none (no result: G9a inh)
Cc1ccc(-c2nc3ccccc3o2)cc1NC(=S)NC(=O)c1cc2ccccc2o1	G9a inh 50µM, Sfp inh inconclusive
COc1ccc(CCNC(=O)CC(Cc2ccccc2)C(=O)O)cc1OC (centres undefined)	none
C=CCN(C(=O)Cc1cccs1)c1nc(-c2ccc(S(C)(=O)=O)cc2)cs1	G9a inh 71µM
COc1ccc(NC(=O)CSc2nccn2Cc2ccccc2)c(OC)c1	BAZ2B block inconclusive, G9a inh 45µM
COc1cccc(CN(C)C(=O)CCN(c2ccccc2)S(=O)(=O)c2ccc(C)cc2)c1OC	none (no result: Sfp inh)
COc1ccccc1/C=C/C=N/n1c(-c2ccccc2)n[nH]c1=S	none (no result: G9a inh)
Cc1ccc(NC(=O)Cn2c(O)c(N=NS(=O)(=O)c3ccc(C)cc3)c3ccccc32)cc1	G9a inh 2.51µM, JMJD2A Tudor 25.1µM
CC(=O)/C(=N/Nc1ccccc1)N1CCOCC1	none
CC(C)c1ccc(NC(=O)CNCC(c2ccccc2)N(C)C)cc1 (centres undefined)	BAZ2B block inconclusive, G9a inh 35µM, Sfp inh inconclusive, JMJD2A Tudor 45µM
CCCC1c2ccc(C)n2CCN1C(=O)Nc1ccccc1Cl (centres undefined)	none
O=C(O)CSc1cc(NS(=O)(=O)c2ccc(Cl)cc2)c2ccccc2c1O	BAZ2B block 50µM, HP1b binding inh 20µM, G9a inh 4µM, Sfp inh 10µM, JMJD2A Tudor 25µM
Cc1cccc(C)c1NC(=O)Cn1cc(S(=O)(=O)Cc2ccc(F)cc2)c2ccccc21	BAZ2B block inconclusive, JMJD2A Tudor inconclusive (no result: Sfp inh)
COc1ccc(NC(=O)CSc2c3c(nc4ccccc24)CCC3)c(OC)c1	none
CCc1ccc(S(=O)(=O)N2CCCC(N3CCN(c4ccc(OC)cc4)CC3)C2)cc1 (centres undefined)	BAZ2B block 14µM, HP1b binding inh inconclusive, G9a inh 40µM, JMJD2A Tudor 40µM
CCc1ccc(-n2nc3cc(C)c(NC(=O)c4cc(OC)cc(OC)c4)cc3n2)cc1	BAZ2B block inconclusive, G9a inh 5.6µM (no result: Sfp inh)
C=CCN(CC=C)C(=S)Nc1ccc2nsnc2c1	G9a inh 18µM, Sfp inh 13µM
c1ccc(-c2nc3ccccc3nc2-c2ccccn2)nc1	BAZ2B block inconclusive, G9a inh inconclusive
Cc1ccc(C(=O)CC2(O)C(=O)N(C)c3ccccc32)o1 (centres undefined)	G9a inh 50µM
CN(C)c1ccc(C(CNC(=O)c2ccccc2Cl)N2CCc3ccccc32)cc1 (centres undefined)	BAZ2B block 12.6µM, HP1b binding inh inconclusive, G9a inh 14.1µM, JMJD2A Tudor 17.8µM (no result: Sfp inh)
O=C1CNC(=S)N1CCCn1ccnc1	none
Cc1ccc(C(NC(=O)c2cccc(S(=O)(=O)N3CCN(C)CC3)c2)c2ccccc2)cc1 (centres undefined)	none (no result: Sfp inh)
Fc1ccccc1-c1nc(N2CCN(c3cccc(Cl)c3)CC2)c2ccccc2n1	none (no result: Sfp inh)
CCN(CC)c1ccc(NC(=O)CCc2c(C)nc3ncnn3c2C)c(C)c1	G9a inh 18µM (no result: Sfp inh)
O=c1c2c3c(sc2n(CCN2CCOCC2)c(=O)n1Cc1ccco1)CCCCC3	Sfp inh 45µM, JMJD2A Tudor 89µM
O=C(O)Cc1sc(Nc2ccccc2)nc1-c1ccc(Cl)cc1	HP1b binding inh inconclusive, G9a inh 18µM, Sfp inh inconclusive, JMJD2A Tudor 45µM
CC#CCN1c2ccccc2[C@]23C[C@@H](C(=O)OC)N(C(=O)CC(C)C)C2=NC(C(=O)OC)=C(C(=O)OC)[C@H]13	none (no result: BAZ2B block, HP1b binding inh, G9a inh, JMJD2A Tudor)
Cc1ccc(C)c(SCC(=O)Nc2ccc(C)c(S(=O)(=O)N3CCOCC3)c2)c1	none (no result: Sfp inh)
C=CCn1c(-c2cc3c(s2)CCC(CC)C3)n[nH]c1=S (centres undefined)	G9a inh 11µM, JMJD2A Tudor inconclusive
Cc1ccc[n+](CC(=O)c2ccc(NC(=O)c3ccccc3)cc2)c1	none
CN(C)c1ccc(/C=C(\NC(=O)c2ccccc2)C(=O)NCCN2CCOCC2)cc1	G9a inh 71µM
N#Cc1nc(-c2cccc3ccccc23)oc1N1CCCCC1	none
CCCCCCCCCCC(CO)CCCCCCCC (centres undefined)	none (no result: BAZ2B block, HP1b binding inh, JMJD2A Tudor)
O=C(O)c1nn(Cc2ncc(-c3cccc(Cl)c3)o2)c(=O)c2ccccc12	HP1b binding inh inconclusive, G9a inh 40µM
CCCN1CCCc2ccccc21	BAZ2B block inconclusive, G9a inh 22µM
COc1ccccc1N1CCN(C(=O)NC23CC4CC(CC(C4)C2)C3)CC1	G9a inh 79µM
COc1cccc(NC(=O)Cn2nc(-c3ccncc3)ccc2=O)c1	none (no result: Sfp inh)
COc1ccc(COC(=O)N/C=C/c2ccco2)cc1	G9a inh 50.1µM
CC1(C)CSC(=NCCc2ccccc2)N1	none
Cc1ccc(NC2=C/C(=N\S(=O)(=O)c3cccs3)c3ccccc3C2=O)c(C)c1	BAZ2B block 3.5µM, HP1b binding inh 5.6µM, G9a inh 7.9µM, JMJD2A Tudor 4.5µM
S=C(c1cn(CCOc2ccccc2)c2ccccc12)N1CCCC1	G9a inh 35.5µM, Sfp inh inconclusive
CC1(C)CC(=O)C2=C(C1)NC1=C(C(=O)c3ccccc31)C2c1cccnc1 (centres undefined)	BAZ2B block inconclusive, G9a inh inconclusive, JMJD2A Tudor inconclusive
